# GPT2 inhibitor = Primary qHTS assay for inhibitors of Glutamate pyruvate transaminase 2 (GPT2); Alanine aminotransferase 2 (Homo sapiens), Q8TD30; Recombinant GPT2, coupled pyruvate oxidase/HRP Amplex Red fluorescence; Potency, µM (doses to about 57.7 µM), for the others: top-dose activity change, negative = inhibition, most hits filed as inhibitors; actives 0.25% (n = 100,000); AID 1671188, 2021; note: nearly all actives have a fitted effect of over 60% in size
# Target sequence (Q8TD30 whole entry, looked up): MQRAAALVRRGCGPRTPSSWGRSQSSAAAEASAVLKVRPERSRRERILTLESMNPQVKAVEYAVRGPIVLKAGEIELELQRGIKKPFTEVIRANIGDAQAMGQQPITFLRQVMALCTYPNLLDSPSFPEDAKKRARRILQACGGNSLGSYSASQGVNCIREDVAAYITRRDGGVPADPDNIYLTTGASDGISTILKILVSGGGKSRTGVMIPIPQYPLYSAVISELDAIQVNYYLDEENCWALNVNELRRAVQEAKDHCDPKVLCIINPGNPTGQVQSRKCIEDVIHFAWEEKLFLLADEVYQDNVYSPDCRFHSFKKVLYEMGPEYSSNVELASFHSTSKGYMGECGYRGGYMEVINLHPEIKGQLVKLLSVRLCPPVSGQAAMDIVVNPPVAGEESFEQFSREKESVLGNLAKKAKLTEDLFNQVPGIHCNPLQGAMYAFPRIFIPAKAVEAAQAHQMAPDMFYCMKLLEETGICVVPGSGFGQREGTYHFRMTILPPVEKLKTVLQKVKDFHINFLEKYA
#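 Recombinant GPT2 (10ng/uL) with 250uM a-KG and 2mM L-alanine, 30 min at room temperature, in HEPES pH 7.5 buffer. Pyruvate detected by pyruvate oxidase/HRP/Amplex Red fluorescence after 30 min in the dark; AOA (50uM) as positive control.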
# 3T3 cytotox = Cytotoxic Profiling in NIH 3T3 Cell Line of Diverse Libraries Using Quantitative High-Throughput Screening; NIH 3T3 viability, CellTiter-Glo ATP luminescence, 48-72 h; Potency, µM (doses to about 96.7 µM), for inactives: top-dose activity change, negative = cytotoxicity, hits mostly inhibitors; actives 4.3% (n = 94,000); AID 1345082, 2018; note: nearly all actives have a fitted effect of over 55% in size
#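 Luminescent ATP readout (CellTiter-Glo, 10 min RT) after 48 or 72 hr compound exposure of NIH 3T3 cells seeded at 400 cells/well in 1536-well format; quantitative HTS.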
# HEK293 tox = Cytotoxic Profiling in HEK 293 Cell Line of Diverse Libraries Using Quantitative High-Throughput Screening; HEK 293 viability, ATP luminescence (CellTiter-Glo), 48-72 h; Potency, µM (titrated, usually from 115 µM), without a hit: top-dose activity change, negative = cytotoxicity, actives largely listed as inhibitors; actives 6.6% (n = 94,000); note: nearly all actives have a fitted effect of over 60% in size
#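 Cells seeded first (HEK 293, 250 cells/well), then compound added by pintool. Incubation ran 48 or 72 hr at 37 degree Celsius. CellTiter-Glo was added and luminescence imaged after 10 min at room temperature.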
# FLuc inh = Firefly luciferase inhibition profiling of diverse chemical library using quantitative high-throughput screening. Luciferin 4-monooxygenase (Photinus pyralis), P08659. purified P. pyralis luciferase, luminescence, biochemical. Potency, µM (highest dose often 115 µM), actives largely listed as inhibitors. actives 2.5% (n = 76,000). AID 1347043, 2019; note: nearly all actives have a fitted effect of over 65% in size
#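 Biochemical qHTS: compound (6-point titration) added to 10uM D-luciferin plus 10uM ATP in Tris acetate pH 7.5 buffer with Mg, Tween-20 and BSA, then purified enzyme at 10nM; light output imaged.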
# NPR1 antag = Natriuretic polypeptide receptor (hNpr1) antagonism - Primary qHTS | actives 1.6% (n = 76,000) | HEK293 hNpr1 GloSensor cGMP, ANP-stimulated luminescence | Potency, µM (top dose mostly 46.3 µM), without a hit: at the top dose activity change, negative = inhibition, most hits filed as inhibitors | AID 1347048, 2019; calls by dose curve; note: nearly all actives have a fitted effect of over 60% in size
#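 Compound pre-incubated 30 min at room temperature on GloSensor-loaded HEK293 cells stably carrying hNpr1 and the pGS-40F cGMP biosensor. Stimulation uses hNppA at 0.1 nM final; luminescence is taken at baseline and 20 min post-agonist.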
# An asterisk follows results filed as active; i = inactive; ? = inconclusive; / = no result shown; ! = a repeat was not active; [ ] = another dose, or the depositor's remark. In the library only some 10% were active in any assay of this set; here they are far more common. Unless noted, calls come from the whole dose curve; as a rule, active = well fitted curve in the direction sought with a large enough effect; inconclusive = small, poorly fitted or top-dose-only effect, or another doubt; inactive = no such curve, though single readings can be large; an effect the other way counts as inactive or inconclusive. % is set by controls: 0 for no effect and ±100 for the full control effect; potency is the fitted concentration of half-maximal effect.
SMILES,GPT2 inhibitor,3T3 cytotox,HEK293 tox,FLuc inh,NPR1 antag
COc1ccc(CNC(=O)[C@@H](C)C2CC[C@@]3(C)CC[C@H](NC(=O)c4cncnc4)[C@@H](C)[C@@H]3[C@H]2O)cc1OC (some centres undefined),-8.5%,-28.6%,?,i,1.1%
Cc1nc(-c2ccc(OC3CCN(C(=O)NC4CCCCC4)C3)cc2)no1 (centres undefined),i,?,?,i,-4.0%
COc1ccc(C(=O)NC2CCCN(c3cc(-c4ccccc4)[nH]n3)C2)cc1 (centres undefined),-7.8%,?,?,25.1µM*,0.0%
CCc1nc(-c2ccc(OC3CCN(C(=O)c4sc(C)nc4C)C3)cc2)no1 (centres undefined),i,?,44.7µM*,i,-19.9%
CC1CN(C(=O)C2CCN(c3nc(-c4ccccc4)nc4c3CCC4)CC2)CCN1 (centres undefined),-3.2%,?,?,i,-7.9%
COc1ccc(CN2CCn3c(nn(-c4ccc(F)cc4F)c3=O)C2)cc1,i,-14.3%,?,i,-13.7%
O=C(C1CCN([S+](=O)([O-])c2cccs2)CC1)N1CCC(N2CCCC2=O)CC1,i,-16.7%,4.3%,/,/
CC1=C[C@@H](CNC(=O)CN(C)C)[C@H](C(C)C)C[C@H]1Cc1nc2ccc(C)cc2[nH]1,i,79.4µM*,?,i,-3.9%[70.6 µM]
Cc1cc(C)c(CNC(=O)c2nc(-c3cncnc3)cc3c2ccn3C(C)C)c(=O)[nH]1,i,?,?,i,5.3%[70.6 µM]
O=C(NCCc1ccncc1)c1cccc2c1CCN2C(=O)Nc1ccc(F)cc1,-4.7%,?,?,0.251µM*,3.55µM*
CNC(=O)c1cc(-c2ccc(C(F)(F)F)cc2)nc2c1cnn2C,/,?,-20.2%,/,/
O=C1CCCCC(C(=O)NCc2ccc(OC(F)(F)F)cc2)N1 (centres undefined),i,-29.3%,-14.7%,/,/
CC#CCn1cc2c3c(cccc31)[C@H](CC(C)C)N[C@H](C(=O)NCCN(C)C)C2,-27.6%[88.5 µM],39.8µM*,28.2µM*,i,-11.4%[70.6 µM]
Cc1[nH]c2ccccc2c1CCNCc1ccc(/C=C/C(=O)NO)cc1,-16.6%,/,/,/,/
COc1ccccc1-c1cccc(CN2CCC(N[S+](=O)([O-])c3c(C)noc3C)CC2)c1,-27.4%,35.5µM*,35.5µM*,/,/
CN(c1ccccc1)c1ccc2c(n1)CN(Cc1ccc(F)cc1)C(=O)CO2,-9.4%[88.5 µM],89.1µM*,?,50.1µM*,?
CCc1ccc(CN2CCCC(CO)(Cc3ccc(F)cc3F)C2)cc1 (centres undefined),-4.6%,79.4µM*,?,i,-0.9%
O=C(NC1CCCCC1)c1nc2sccn2c1-c1ccc(F)cc1,i,?,?,/,/
CC(C(=O)N1CCOCC1)N1C(=O)COc2ccc(C(=O)COc3ccc(Cl)cc3)cc21 (centres undefined),i,-24.2%,?,i,-1.5%
CN1CCC(N[C@H]2C[C@@H](Cc3cc(-c4ccccc4)on3)C2(C)C)CC1,-18.1%[88.5 µM],8.91µM*,8.91µM*,i,-4.1%[70.6 µM]
COCCCNc1nc(-c2c(C)noc2C)cc2cc(C(C)C)oc12,-0.3%[88.5 µM],?,89.1µM*,i,-0.5%[70.6 µM]
O=C(Nc1ccc(Cl)cc1Cl)c1ccn2cncc2c1,i,-6.6%[138 µM],?,i,-6.2%[70.6 µM]
Cc1ccc(-c2noc([C@@H]3C[C@H](NS(=O)(=O)c4ccc(C)cc4)CN3C)n2)cc1,?,89.1µM*,70.8µM*,22.4µM*,?
Cc1ccc(-c2noc([C@@H]3Cc4nc[nH]c4CN3CC3CCCCC3)n2)cc1,0.3%[88.5 µM],70.8µM*,63.1µM*,?,0.8%[70.6 µM]
CCc1nc2c(c(-c3ccc(Cl)cc3)n1)CN(S(=O)(=O)c1ccccc1)CC2,0.5%,20µM*!,4.6%,i,2.4%
SMILES,GPT2 inhibitor,3T3 cytotox,HEK293 tox,FLuc inh,NPR1 antag
Cc1ccc(-c2noc([C@@H]3C[C@H](NS(=O)(=O)Cc4ccccc4)CN3C)n2)cc1,3.3%[88.5 µM],79.4µM*,100µM*,i,-22.2%[70.6 µM]
Cc1ccc(OCc2nc(C3CCCN3C(=O)Nc3ccc(C)c(F)c3)no2)cc1 (centres undefined),-14.0%,?,89.1µM*,i,-22.7%
Cc1ccc(-c2cc(C(=O)NCc3ccc4c(c3)OCO4)nn3cnnc23)cc1,0.5%,?,?,/,/
CSc1ccc(-c2cccc(CN3CCC(NC(=O)c4ccc(Cl)cc4)CC3)c2)cc1,/,-12.6%,-10.5%,/,/
CCOC(=O)CNC(=O)c1ccc2c(c1)N(S(C)(=O)=O)CC2,-5.5%,i,11.7%,i,-0.9%
O=C(NC1CCN(Cc2cccc(-c3ccc(F)c(F)c3)c2)CC1)c1ccc(F)cc1,i,39.8µM*,39.8µM*,/,/
CCNC(=O)N[C@H]1C[C@@H](Cc2cc(-c3ccccc3)on2)C1(C)C,-13.7%[88.5 µM],?,?,?,-21.2%[70.6 µM]
COc1ccc(C(=O)N2CCOCC3(CN(Cc4cccc(C#N)c4)C3)C2)cc1OC,0.2%[88.5 µM],79.4µM*,?,i,7.4%[70.6 µM]
CN1CCCN(S(=O)(=O)c2cccc(Cl)c2)c2ccccc21,-28.0%,?,39.8µM*,i,-20.4%
O=C(Nc1cccc(F)c1)N1CC(Oc2ccc(-c3nc(-c4ccccc4)no3)cc2)C1,i,?,?,2.51µM*,7.08µM*
CC(C)c1ccc(-n2cc(CN3CCCC(O)(CN(C)C)C3)cn2)cc1 (centres undefined),-5.5%,?,22.4µM*,?,3.2%
O=C(NCc1ccccc1Cn1cccn1)c1ccc2cccc(F)c2n1,-1.4%,?,?,i,2.3%
COc1cccc(C(=O)NC2CCCN(Cc3ccc(-c4cc(C)cc(C)c4)cc3)C2)c1 (centres undefined),-1.2%,39.8µM*,?,/,/
O=C(NC1CCN(Cc2ccc(-c3ccsc3)cc2)C1)c1cccnc1 (centres undefined),i,?,?,/,/

# Source: PubChem
